Common to all, as to conditions: mRNA level, 48 h; actives raise or lower the signal
Read-out in assay [1]: Insulin-like growth factor-binding protein 1 (IGFBP1), IGFBP1 (gene 3484)
Kind of assay: LTEA_HepaRG_IGFBP1: Life Technologies and Expression Analysis (LTEA) Assay for Insulin-like growth factor-binding protein 1 (IGFBP1) using HepaRG (AID 2283508). In short, it runs like this:
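Differentiated human HepaRG cells in serum-free induction medium were exposed in duplicate for 48 h to eight concentrations, top 100 uM with half-log dilutions, in 0.5% DMSO. Transcript levels came from qRT-PCR normalised to ACTB, GAPDH and POLR2A, fitted bidirectionally against DMSO.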

Read-out in assay [2]: Interleukin 6 (IL6), IL6 (gene 3569)
Briefly: LTEA_HepaRG_IL6: Life Technologies and Expression Analysis (LTEA) Assay for Interleukin 6 (IL6) using HepaRG (AID 2283509). The gist of the method: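 HepaRG cells exposed in duplicate for 48 h to eight half-log concentrations, top 100 uM, in 0.5% DMSO serum-free induction medium. mRNA measured by qRT-PCR, normalized to ACTB, GAPDH and POLR2A. Bidirectional fit versus DMSO.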

Read-out in assay [3]: Interleukin 6 Receptor (IL6R), IL6R (gene 3570)
Kind of assay: LTEA_HepaRG_IL6R: Life Technologies and Expression Analysis (LTEA) Assay for Interleukin 6 Receptor (IL6R) using HepaRG (AID 2283510). In short, it runs like this: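 Concentration-response in human liver HepaRG cells: eight concentrations from 100 uM downward by half-logs, 48 h exposure, 0.5% DMSO vehicle. IL6R mRNA change measured by qRT-PCR and fitted in both directions relative to vehicle.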

Read-out in assay [4]: Potassium channel subfamily K member 1 (KCNK1), KCNK1 (gene 3775)
Briefly: LTEA_HepaRG_KCNK1: Life Technologies and Expression Analysis (LTEA) Assay for Potassium channel subfamily K member 1 (KCNK1) using HepaRG (AID 2283511). In short, it runs like this:
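Differentiated HepaRG cells, 48 h exposure in serum-free induction medium with 0.5% DMSO; 8 concentrations, half-log from 100 uM, duplicate. KCNK1 mRNA by qRT-PCR, normalized to ACTB, GAPDH, POLR2A; bidirectional fit vs DMSO.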

Read-out in assay [5]: Keratin 19 (KRT19), KRT19 (gene 3880)
Briefly: LTEA_HepaRG_KRT19: Life Technologies and Expression Analysis (LTEA) Assay for Keratin 19 (KRT19) using HepaRG (AID 2283512). The gist of the method:
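Differentiated human HepaRG cells, plated 48 h, were exposed in duplicate for 48 h in serum-free induction medium to eight half-log concentrations up to 100 uM in 0.5% DMSO. KRT19 mRNA was quantified by qRT-PCR, normalized to ACTB, GAPDH and POLR2A, and fitted bidirectionally versus DMSO.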

Read-out in assay [6]: JUN Transcription Factor, JUN (gene 3725)
Briefly: LTEA_HepaRG_JUN: Life Technologies and Expression Analysis (LTEA) Assay for JUN Transcription Factor using HepaRG (AID 2283513). The gist of the method: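 Human HepaRG liver cells receive test chemicals in 0.5% DMSO for 48 h across an eight-point range topping at 100 uM. Expression changes in JUN are scored in both directions against the DMSO vehicle.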

Read-out in assay [7]: Lipase C (LIPC), LIPC (gene 3990)
Briefly: LTEA_HepaRG_LIPC: Life Technologies and Expression Analysis (LTEA) Assay for Lipase C (LIPC) using HepaRG (AID 2283514). The gist of the method:
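HepaRG cells, 48 h after plating, treated in duplicate for 48 h in serum-free induction medium over 8 half-log concentrations from 100 uM, 0.5% DMSO. LIPC mRNA by TaqMan qRT-PCR normalized to ACTB/GAPDH/POLR2A; bidirectional fit versus DMSO.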

Read-out in assay [8]: Lipoprotein lipase (LPL), LPL (gene 4023)
Briefly: LTEA_HepaRG_LPL: Life Technologies and Expression Analysis (LTEA) Assay for Lipoprotein lipase (LPL) using HepaRG (AID 2283515). The gist of the method:
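Differentiated HepaRG cells, plated 48 h, then exposed 48 h in serum-free induction medium to 8 concentrations (top 100 uM, half-log steps) in 0.5% DMSO, duplicate. LPL mRNA measured by qRT-PCR, normalized to ACTB, GAPDH and POLR2A.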

Read-out in assay [9]: MicroRNA 122 (MIR122), gene 406906
Briefly: LTEA_HepaRG_MIR122: Life Technologies and Expression Analysis (LTEA) Assay for MicroRNA 122 (MIR122) using HepaRG (AID 2283516). Also: the transcript read is the microRNA miR-122. In short, it runs like this:
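HepaRG, 48 h exposure, 8-pt half-log from 100 uM, 0.5% DMSO; TaqMan qRT-PCR; bidirectional fit vs DMSO.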

Read-out in assay [10]: matrix metalloproteinase-10 (MMP10), MMP10 (gene 4319)
Briefly: LTEA_HepaRG_MMP10: Life Technologies and Expression Analysis (LTEA) Assay for matrix metalloproteinase-10 (MMP10) using HepaRG (AID 2283517). The gist of the method:
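Differentiated HepaRG cells in serum-free induction medium exposed 48 h in duplicate to 8-point half-log series up to 100 uM in 0.5% DMSO. mRNA quantified by qRT-PCR, normalised to ACTB, GAPDH, POLR2A; bidirectional fit versus DMSO.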

Read-out in the next assay: MYC, MYC (gene 4609)
Kind of assay: LTEA_HepaRG_MYC: Life Technologies and Expression Analysis (LTEA) Assay for MYC using HepaRG (AID 2283518). In short, it runs like this: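 Differentiated human HepaRG cells, plated 48 h then switched to serum-free induction medium, were exposed in duplicate for 48 h to 8-point half-log series up to 100 uM in 0.5% DMSO. MYC mRNA measured by qRT-PCR, normalized to ACTB/GAPDH/POLR2A.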

Read-out in assay [11]: matrix metalloproteinase-3 (MMP3), MMP3 (gene 4314)
Kind of assay: LTEA_HepaRG_MMP3: Life Technologies and Expression Analysis (LTEA) Assay for matrix metalloproteinase-3 (MMP3) using HepaRG (AID 2283519). In short, it runs like this: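 HepaRG cells (~100,000/well) in serum-free induction medium were dosed in duplicate for 48 h with an 8-point half-log series from 100 uM, 0.5% DMSO. MMP3 mRNA was quantified by Fluidigm TaqMan qRT-PCR, normalized to three housekeeping genes.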

Read-out in assay [12]: Nuclear factor NF-kappa-B p105 subunit (Homo sapiens) (UniProt P19838)
Briefly: LTEA_HepaRG_NFKB1: Life Technologies and Expression Analysis (LTEA) Assay for Nuclear Factor Kappa B Subunit 1 (NFKB1) using HepaRG (AID 2283521).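 Also: TaqMan qRT-PCR transcript normalised to ACTB GAPDH and POLR2A housekeeping genes.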 In short, it runs like this:
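Differentiated human HepaRG cells were exposed for 48 h in serum-free induction medium to eight concentrations (top 100 uM, half-log steps, 0.5% DMSO), in duplicate. NFKB1 mRNA was measured by TaqMan qRT-PCR, normalized to ACTB/GAPDH/POLR2A, and fitted bidirectionally against DMSO.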

Read-out in assay [13]: Protein phosphatase 2A (PPP2R4), PTPA (gene 5524)
Briefly: LTEA_HepaRG_PPP2R4: Life Technologies and Expression Analysis (LTEA) Assay for Protein phosphatase 2A (PPP2R4) using HepaRG (AID 2283522). The gist of the method:
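Gene-expression endpoint in HepaRG hepatic cells: 48 h treatment across eight half-log concentrations up to 100 uM in 0.5% DMSO. PPP2R4 mRNA by qRT-PCR, normalized to three endogenous control genes.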

Read-out in assay [14]: Phosphatase and tensin (PTEN), PTEN (gene 5728)
Kind of assay: LTEA_HepaRG_PTEN: Life Technologies and Expression Analysis (LTEA) Assay for Phosphatase and tensin (PTEN) using HepaRG (AID 2283523). In short, it runs like this: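 HepaRG cells, 48 h after plating, exposed in duplicate for 48 h in serum-free induction medium to 8 half-log concentrations up to 100 uM (0.5% DMSO). PTEN mRNA by qRT-PCR, normalized to ACTB, GAPDH, POLR2A; bidirectional fit versus DMSO.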

Read-out in assay [15]: solute carrier (SLC22A1), SLC22A1 (gene 6580)
Briefly: LTEA_HepaRG_SLC22A1: Life Technologies and Expression Analysis (LTEA) Assay for solute carrier (SLC22A1) using HepaRG (AID 2283524). The gist of the method: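 Differentiated human HepaRG cells in serum-free induction medium, exposed 48 h in duplicate to 8-point half-log series from 100 µM top in 0.5% DMSO. SLC22A1 mRNA by TaqMan qRT-PCR normalized to ACTB, GAPDH, POLR2A; bidirectional fit versus DMSO.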

Read-out in assay [16]: Pyruvate Dehydrogenase Kinase 4 (PDK4), PDK4 (gene 5166)
Kind of assay: LTEA_HepaRG_PDK4: Life Technologies and Expression Analysis (LTEA) Assay for Pyruvate Dehydrogenase Kinase 4 (PDK4) using HepaRG (AID 2283525). The gist of the method: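 HepaRG cells plated 48 h, then switched to serum-free induction medium and exposed in duplicate for 48 h to 8 half-log concentrations from 100 uM in 0.5% DMSO. PDK4 mRNA measured by qRT-PCR, normalized to ACTB, GAPDH and POLR2A; bidirectional fit versus DMSO.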

Read-out in assay [17]: NAD(P)H dehydrogenase [quinone] 1 (NQO1), NQO1 (gene 1728)
Kind of assay: LTEA_HepaRG_NQO1: Life Technologies and Expression Analysis (LTEA) Assay for NAD(P)H dehydrogenase [quinone] 1 (NQO1) using HepaRG (AID 2283526). The gist of the method: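 Human HepaRG hepatic cells received chemicals for 48 h in serum-free induction medium with 0.5% DMSO, up to 100 uM. Expression was assessed by TaqMan qRT-PCR against housekeeping controls and fitted bidirectionally against DMSO.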

Read-out in assay [18]: Nuclear factor erythroid 2-related factor 2 (Homo sapiens) (UniProt Q16236)
Kind of assay: LTEA_HepaRG_NFE2L2: Life Technologies and Expression Analysis (LTEA) Assay for Nuclear factor erythroid 2-related factor 2 (NFE2L2) Transcription Factor using HepaRG (AID 2283527).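 Also: TaqMan qRT-PCR transcript level normalised to ACTB GAPDH and POLR2A housekeeping genes.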 In short, it runs like this: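 Differentiated human HepaRG cells, serum-free induction medium, exposed 48 h in duplicate to eight half-log concentrations up to 100 uM in 0.5% DMSO. NFE2L2 mRNA by Fluidigm TaqMan qRT-PCR, normalised to ACTB, GAPDH, POLR2A; bidirectional change versus DMSO.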

Read-out in assay [19]: Paternally Expressed 10 (PEG10), PEG10 (gene 23089)
Briefly: LTEA_HepaRG_PEG10: Life Technologies and Expression Analysis (LTEA) Assay for Paternally Expressed 10 (PEG10) using HepaRG (AID 2283520).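 As to AC50: PEG10 transcript by qRT-PCR normalised to ACTB GAPDH and POLR2A.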 The gist of the method:
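Chemicals tested on HepaRG cells for 48 h, highest concentration 100 uM. PEG10 expression assessed by qRT-PCR relative to DMSO control.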

Active and inactive are the calls of the source. The calls were made as follows: active = hit-call score of the fitted dose curve at least 0.9, where 1 is the maximum; inactive = score below 0.9.

Chain of Nuclear factor erythroid 2-related factor 2 (Homo sapiens) (Q16236 whole entry, looked up): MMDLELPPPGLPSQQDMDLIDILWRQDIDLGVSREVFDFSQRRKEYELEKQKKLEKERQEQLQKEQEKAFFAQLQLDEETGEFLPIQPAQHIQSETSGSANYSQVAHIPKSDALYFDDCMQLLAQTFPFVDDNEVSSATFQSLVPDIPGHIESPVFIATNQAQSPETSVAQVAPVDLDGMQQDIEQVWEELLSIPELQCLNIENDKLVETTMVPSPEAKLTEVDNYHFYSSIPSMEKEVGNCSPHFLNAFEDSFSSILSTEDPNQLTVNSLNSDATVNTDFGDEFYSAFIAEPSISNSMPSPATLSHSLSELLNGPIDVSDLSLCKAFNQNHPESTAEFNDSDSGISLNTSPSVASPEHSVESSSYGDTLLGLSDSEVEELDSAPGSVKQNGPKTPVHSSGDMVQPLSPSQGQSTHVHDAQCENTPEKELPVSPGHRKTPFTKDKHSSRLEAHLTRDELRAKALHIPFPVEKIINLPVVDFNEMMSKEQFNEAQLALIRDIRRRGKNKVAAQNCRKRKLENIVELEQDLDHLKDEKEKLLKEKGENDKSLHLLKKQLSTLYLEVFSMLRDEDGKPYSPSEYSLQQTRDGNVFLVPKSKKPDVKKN
Chain of Nuclear factor NF-kappa-B p105 subunit (Homo sapiens) (P19838 whole entry, looked up): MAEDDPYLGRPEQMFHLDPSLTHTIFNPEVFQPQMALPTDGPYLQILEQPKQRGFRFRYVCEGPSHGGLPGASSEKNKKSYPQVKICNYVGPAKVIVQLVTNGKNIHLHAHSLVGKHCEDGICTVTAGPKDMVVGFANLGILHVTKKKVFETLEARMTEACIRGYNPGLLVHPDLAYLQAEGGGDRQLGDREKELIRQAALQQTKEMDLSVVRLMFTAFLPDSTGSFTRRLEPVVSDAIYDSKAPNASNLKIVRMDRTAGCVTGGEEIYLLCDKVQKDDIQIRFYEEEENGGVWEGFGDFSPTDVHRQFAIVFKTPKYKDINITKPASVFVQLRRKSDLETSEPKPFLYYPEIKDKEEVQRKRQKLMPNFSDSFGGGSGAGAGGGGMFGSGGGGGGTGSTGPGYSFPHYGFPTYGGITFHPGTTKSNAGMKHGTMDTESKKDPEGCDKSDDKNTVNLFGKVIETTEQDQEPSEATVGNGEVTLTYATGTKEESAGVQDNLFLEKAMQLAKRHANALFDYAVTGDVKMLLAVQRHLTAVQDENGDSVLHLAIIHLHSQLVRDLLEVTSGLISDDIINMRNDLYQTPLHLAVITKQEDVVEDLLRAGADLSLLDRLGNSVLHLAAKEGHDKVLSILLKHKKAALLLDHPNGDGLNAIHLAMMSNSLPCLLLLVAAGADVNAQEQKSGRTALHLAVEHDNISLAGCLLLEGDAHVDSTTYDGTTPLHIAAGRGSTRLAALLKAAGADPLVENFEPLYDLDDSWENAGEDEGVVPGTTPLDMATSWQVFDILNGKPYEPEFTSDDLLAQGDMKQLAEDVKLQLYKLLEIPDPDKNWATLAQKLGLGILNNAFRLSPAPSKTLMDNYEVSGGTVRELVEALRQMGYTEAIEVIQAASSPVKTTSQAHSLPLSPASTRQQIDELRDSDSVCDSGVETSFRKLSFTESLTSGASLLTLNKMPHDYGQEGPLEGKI

As to `Clc1ccc(C(c2ccccc2Cl)C(Cl)(Cl)Cl)cc1` (configuration not stated), the result in assay [1], in assay [2], in assay [3], in [4], in assay [6] and in assay [9] was inactive. The outcome in assay [10] is “inactive”; with MYC, MYC (gene 4609), “inactive”; in assay [11], “inactive”; in assay [12] it was “inactive”; in [13], “inactive”; in assay [14], “inactive”. The result in assay [15], in [16], in assay [17] and in assay [18] was inactive. Also, the half-maximal activity concentration (AC50) is 20.4 µM (active) in assay [5], 84.4 µM (active) in assay [7] and 89.7 µM (active) in [8].
As to `O=C(O)C(F)(F)C(F)(F)C(F)(F)C(F)(F)C(F)(F)C(F)(F)C(F)(F)C(F)(F)F`, the AC50 in assay [1] was 86.1 µM (active); in assay [2] it was 78.6 µM (active); in assay [4], 76 µM (active); in [5] it was 66.6 µM (active); in [6], 68.2 µM (active); in assay [7], 94.5 µM (active). Besides, the AC50 was 79.5 µM (active) in assay [8]; 74.4 µM (active) in [9]; 76.9 µM (active) in [10]; 78.7 µM (active) with MYC, MYC (gene 4609); 86.1 µM (active) in assay [15]; 32.8 µM (active) in [16]. Also, the outcome in [3], in assay [11], in [19], in assay [13], in [14] and in assay [17] was inactive.
In the case of `C[C@]12CCC(=O)C=C1CC[C@@H]1[C@@H]2CC[C@]2(C)C(=O)CC[C@@H]12`, the result in assay [1], in [3], in [4], in [5], in assay [6] and in assay [8] was inactive. In addition, the outcome in [9] was “inactive”; in assay [10], “inactive”; with MYC, MYC (gene 4609), “inactive”; in assay [13] it was “inactive”; in assay [14], “inactive”; in assay [15], “inactive”. For the same molecule, the molecule was classed as inactive in [16] and in [17]. In addition, the half-maximal activity concentration (AC50) in assay [2] was 9.92 µM (active); in [11] it was 8.39 µM (active); in assay [19] it was 6.54 µM (active).
Regarding `Oc1ccc(Cl)cc1Cl`, the molecule was called inactive in assay [1], in [2], in [3], in assay [4], in [5] and in assay [6]. The outcome in assay [7] is “inactive”; in [8] it was “inactive”; in assay [9], “inactive”; in assay [10], “inactive”; with MYC, MYC (gene 4609) it was “inactive”; in assay [11] it was “inactive”. In addition, the molecule was called inactive in assay [19], in assay [13], in assay [14], in assay [15], in assay [16] and in [17].
